PubChem BioAssay (NCI)
This is part of a sample that, as a whole, favours compounds with a hit. Of some 83,000 tested, about 20% had one in any assay.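 Compound tested at a single concentration for 48 hours in 96-well plates; a percent growth value below 10 was scored as active.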 A number with no mark means an inactive call. The source made the active and inactive calls.

Test system: RPMI-8226 leukemia
Experiment: NCI-60 one-dose screen, 48 h (100 = growth as untreated, 0 = no growth, -100 = all killed)
Conditions: 10 µM unless noted

Compound | growth
COCCOc1cc2ncnc(N3CCN(c4ncc(S(=O)(=O)N5CCCCC5)cn4)CC3)c2cc1OCCOC | 90.2%
COC(=O)[C@]1(C)CCC[C@]2(C)[C@H]3C[C@H]4C(C(C)C)=C[C@]3(CC[C@H]21)[C@@H]1C(=O)CC[C@H](OCCC#N)[C@@H]14 | 68%
O=C(O)CCN1C(=O)/C(=C/C(Cl)=C/c2ccccc2)SC1=S | -8.3% (active)
O=C(/C=C/c1cccc(Cl)c1)c1ccc(Nc2nc(Nc3ccc(F)cc3)nc(Nc3ccc(Cl)cc3)n2)cc1 | 5.94% (active)
CC(C)(Sc1cc(C(C)(C)C)c(O)c(C(C)(C)C)c1)Sc1cc(C(C)(C)C)c(OC(=O)CCCC(=O)O)c(C(C)(C)C)c1 | 37.2%
Fc1cc2c(cc1Cl)N(c1ncnc3ccc(-c4ccc5n[nH]nc5c4)cc13)CC2 | 92%
CCSC(SCC)c1ccc(Cl)cc1 | 106%
O=C(Nc1nc2ccc(C(=O)N3CCN(/C=C/c4ccccc4)CC3)cc2s1)c1ccc(NCCc2ccccc2)c([N+](=O)[O-])c1 | 18.5%
O=S(=O)(Nc1cc(F)cc(Cl)c1)c1ccc(-c2cnc(C3CC3)o2)cc1 | 28.9%
COC(=O)c1c(C)nc(C)c2c1C(=O)C(Br)=C(NCc1ccccc1)C2=O | 41.1%
COc1cc2c(c(OC)c1OC)CCC(c1cccc(C(=O)Nc3ccc(C#N)cc3)c1)O2 (stereo not given) | 14.4%
O=C1c2ccccc2-c2c1c1c(=O)[nH]c3ccccc3c1n2Cc1ccccc1 | 80.3%
O=C1c2c(c3c4ccccc4[nH]c3c3ccc4ccccc4c23)C(=O)N1CCN1CCNCC1 | -35% (active)
CC(C)=CCCC(C)c1ccc(C)c2c1OCN(CCCCCO)C2 (stereo not given) | 76.7%
COc1ccc(/C=N/NC(=O)c2ccc(-n3cc(-c4ccccc4)nn3)cc2)cc1OC | 61.8%
CCN(CC)S(=O)(=O)c1ccc(S(=O)(=O)N2CCC[C@@H](C(=O)N3CCN(c4nc(C(C)C)no4)CC3)C2)cc1 | 54.8%
Cc1cc(N2CCN(CC(=O)Nc3ccc4c(ccn4C)c3)CC2)nc(N2CCCCCC2)n1 | 76.1%
COc1ccc(Nc2ncc(Br)c(NCCCNC(=O)c3cccs3)n2)cc1 | 27.3%
NC(=O)C(=O)c1ccccc1NC=O | 105%
N#Cc1ccc2c(c1)C(=O)c1c-2n(CCCN)c(=O)c2cc([N+](=O)[O-])ccc12 | -45.5% (active)

Compound | growth
c1ccc(Cn2cc3c(c2)-c2oncc2CC3)cc1 | 8.25% (active)
O=C(CSC(=S)n1cnnc1)NC(=O)c1ccccc1 | 100%
O=C1/C(=C\c2ccc3nccnc3c2)SC(=S)N1CCc1ccc(O)cc1 | 68.2%
COc1c(B(O)O)cccc1-c1nc2c(F)cc3[nH]ncc3c2c2c1CCCC2 | -11.7% (active)
COc1c(B(O)O)cccc1-c1cc(C)c2c(ccc3[nH]ncc32)n1 | 68.7%
CSc1nnc(-c2cc3c([nH]c4ccccc43)c(-c3cccc(O)c3)n2)n1-c1ccccc1 | 16.2%
C=C1C(=O)O[C@H]2[C@H]1CC/C(Cn1cc(-c3ccccc3)nn1)=C\CC[C@@]1(C)O[C@@H]21 | -20.5% (active)
C=C(CBr)[C@@H]1CC[C@]2(C(=O)O)CC[C@]3(C)[C@H](CC[C@@H]4[C@@]5(C)CCC(=O)C(C)(C)[C@@H]5CC[C@]43C)[C@@H]12 | 42.3%
CCNCCNc1cc(C2CCCCC2)c(C#N)c2nc3ccccc3n12 | -13.9% (active)
COc1cc2c(c(OC)c1OC)CCC(c1cccc(C(=O)Nc3cccc(Cl)c3)c1)O2 (stereo not given) | 39.1%
CCCCCCCC[C@@H]1N[C@@H](C(=O)OC)Cc2c1[nH]c1ccccc21 | 95.4%
CC(=O)Oc1ccc(/C(=C(\C)c2ccc(Cl)cc2)c2ccc(OCCN3CCCCC3)cc2)cc1 | 9.5% (active)
COc1ccc2cc1Oc1ccc(cc1)C[C@H]1c3c(cc4c(c3Oc3cc5c(cc3OC)CCN(C)[C@@H]5C2)OCO4)CCN1C | 48%
CC(=O)c1c(C)nc2ccccc2c1/C=C/c1ccc(F)cc1 | 66.5%
CN(/C(N)=N/N=C/c1c2ccccc2cc2ccccc12)C1CCCCC1 | 2.66% (active)
CCOC(=O)n1ccn(C)c1=S | 103%
Cc1cn(-c2cc(NC(=O)c3cncc(C#Cc4cnc(N)c5ncccc45)c3)cc(C(F)(F)F)c2)cn1 | 50.9%
O=C(Cn1cc(CSc2nc3ccccc3o2)nn1)Nc1ccc(F)cc1F | 114%
Cc1c2cnccc2c(C)c2c1c1cc(C#N)ccc1n2C | -22.9% (active)
CNC(=O)c1ccccc1Oc1nc(Nc2cc(OC)c(OC)c(OC)c2)ncc1Br | 73.1%
